PubChem BioAssay (NCATS)
Records with an inconclusive call do not appear. A call without a number means that no potency is given here. Activity calls are given as the source filed them. Calls come from the whole dose curve; as a rule, active = well fitted curve in the direction sought with a large enough effect; inconclusive = small, poorly fitted or top-dose-only effect, or another doubt; inactive = no such curve, though single readings can be large; an effect the other way counts as inactive or inconclusive.

Tests used:
[1] = biological target: Furin (Homo sapiens) (UniProt P09958); experiment: Furin counterscreen qHTS for Zika virus inhibitors (AID 1347149); note: nearly all actives have a fitted effect of over 70% in size; note: potency is the fitted concentration of half-maximal effect
How it was run: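 Counterscreen measures cleavage of 2 microM BOC-RVRR-AMC, below its ~15 microM Km, by 5 nM full-length human furin at pH 7.0 after a 15-min compound preincubation. Inhibition derives from the 15-min fluorescence increase at 37C.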

[2] = qHTS of pediatric cancer cell lines to identify multiple opportunities for drug repurposing: Primary screen for SJ-GBM2 cells (AID 1347091)
How it was run: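 Viability measured as metabolically active cells via CellTiter-Glo luminescence following 48 hours of compound exposure, 11-point dilutions in confirmatory testing. 500-1,000 cells/well plated 5 hours before dosing; controls were DMSO and 2.3 µM bortezomib.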

[3] = qHTS of pediatric cancer cell lines to identify multiple opportunities for drug repurposing: Primary screen for A673 cells (AID 1347092); note: nearly all actives have a fitted effect of over 45% in size; note: potency is the fitted concentration of half-maximal effect
How it was run: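 A673 cells (500-1,000 cells/well) were treated 48 hours at 37 degrees C with compounds at 11-point (0.78 nM to 46 µM) or 8-point (0.59 nM to 46 µM) dilutions. Viability read by CellTiter-Glo luminescence; concentration-response curves fitted.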

[4] = qHTS of pediatric cancer cell lines to identify multiple opportunities for drug repurposing: Primary screen for SK-N-MC cells (AID 1347093); note: series mostly up to about 46 µM
How it was run: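 Metabolically active cells were quantified by ATP-dependent luminescence (CellTiter-Glo, 15 min at room temperature) following 48 h treatment. Cells had been plated at 500-1,000 per well and settled for 5 h beforehand.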

[5] = qHTS of pediatric cancer cell lines to identify multiple opportunities for drug repurposing: Primary screen for BT-37 cells (AID 1347094); note: series mostly up to about 57 µM
How it was run: (§1)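 Viability was measured as metabolically active cells after 48 hours of treatment, read by CellTiter-Glo luminescence. Compounds were tested at multiple final concentrations, giving concentration-response curves.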

[6] = qHTS of pediatric cancer cell lines to identify multiple opportunities for drug repurposing: Primary screen for NB-EBc1 cells (AID 1347095)
How it was run: as §1

[7] = qHTS of pediatric cancer cell lines to identify multiple opportunities for drug repurposing: Primary screen for U-2 OS cells (AID 1347096); note: nearly all actives have a fitted effect of over 50% in size
How it was run: (§2)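 Viability after 48 h compound treatment at 37C, 500-1,000 cells/well, read as ATP luminescence with CellTiter-Glo. Primary screens used 11-point (MIPE, 0.78 nM-46 µM) or 8-point (NPC, 0.59 nM-46 µM) final concentrations; follow-up screens used 11-point dilutions.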

[8] = qHTS of pediatric cancer cell lines to identify multiple opportunities for drug repurposing: Primary screen for Saos-2 cells (AID 1347097); note: nearly all actives have a fitted effect of over 40% in size; note: potency is the fitted concentration of half-maximal effect
How it was run: as §1

[9] = qHTS of pediatric cancer cell lines to identify multiple opportunities for drug repurposing: Primary screen for SK-N-SH cells (AID 1347098); note: nearly all actives have a fitted effect of over 65% in size; note: potency is the fitted concentration of half-maximal effect
How it was run: (§3)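 Cells (500-1,000/well) rested 5 h, then received compounds for 48 h; metabolically active cells were measured by CellTiter-Glo luminescence. Final concentrations spanned up to 46 µM (MIPE, 11-point) or 0.59 nM-46 µM (NPC, 8-point) in primary screens, 11-point in follow-ups.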

[10] = qHTS of pediatric cancer cell lines to identify multiple opportunities for drug repurposing: Primary screen for NB1643 cells (AID 1347099); note: nearly all actives have a fitted effect of over 50% in size; note: potency is the fitted concentration of half-maximal effect
How it was run: as §1

[11] = qHTS of pediatric cancer cell lines to identify multiple opportunities for drug repurposing: Primary screen for LAN-5 cells (AID 1347100); note: potency is the fitted concentration of half-maximal effect
How it was run: as §2

[12] = qHTS of pediatric cancer cell lines to identify multiple opportunities for drug repurposing: Primary screen for BT-12 cells (AID 1347101); note: nearly all actives have a fitted effect of over 25% in size
How it was run: as §3

[13] = qHTS of pediatric cancer cell lines to identify multiple opportunities for drug repurposing: Primary screen for Rh18 cells (AID 1347102); note: nearly all actives have a fitted effect of over 65% in size
How it was run: as §2

[14] = qHTS of pediatric cancer cell lines to identify multiple opportunities for drug repurposing: Primary screen for OHS-50 cells (AID 1347103); note: nearly all actives have a fitted effect of over 40% in size
How it was run: as §3

[15] = qHTS of pediatric cancer cell lines to identify multiple opportunities for drug repurposing: Primary screen for RD cells (AID 1347104); note: nearly all actives have a fitted effect of over 55% in size
How it was run: as §1

[16] = qHTS of pediatric cancer cell lines to identify multiple opportunities for drug repurposing: Primary screen for MG 63 (6-TG R) cells (AID 1347105); note: nearly all actives have a fitted effect of over 50% in size
How it was run: as §1

[17] = qHTS of pediatric cancer cell lines to identify multiple opportunities for drug repurposing: Primary screen for control Hh wild type fibroblast cells (AID 1347106);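 note: series mostly up to about 46 µM; a drop in luminescence marks cytotoxicity and a rise apparent proliferation; nearly all actives have a fitted effect of over 55% in size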
How it was run: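 Cells (500-1,000/well) in growth media were settled 5 h at 37 degrees C, then given compounds for 48 h. Viability was read as CellTiter-Glo luminescence. Primary runs used MIPE at 11 points (0.78 nM-46 µM) and NPC at 8 points (0.59 nM-46 µM); follow-ups used 11 points.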

[18] = qHTS of pediatric cancer cell lines to identify multiple opportunities for drug repurposing: Primary screen for Rh30 cells (AID 1347107); note: series mostly up to about 46 µM; nearly all actives have a fitted effect of over 75% in size
How it was run: as §2

[19] = qHTS of pediatric cancer cell lines to identify multiple opportunities for drug repurposing: Primary screen for Rh41 cells (AID 1347108);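 note: series mostly up to about 46 µM; luminescence drop marks cytotoxic hits; nearly all actives have a fitted effect of over 70% in size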
How it was run: as §1

[20] = tested on: Zika virus NS2B-NS3 protease (unlinked); experiment: Optimization of GU AMC qHTS for Zika virus inhibitors: Unlinked NS2B-NS3 protease assay (AID 1347151); note: series mostly up to about 52 µM; nearly all actives have a fitted effect of over 80% in size
How it was run: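 Noncovalent NS2B hydrophilic domain–NS3 protease complex (25 nM final) in 10 mM Tris-HCl pH 8.0, 0.01% Tween 20; AMC substrate, room temperature 15 min (~20% conversion); fluorescence change normalized, 4-parameter Hill fit.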

Sequence of Furin (Homo sapiens) (P09958 whole entry, looked up): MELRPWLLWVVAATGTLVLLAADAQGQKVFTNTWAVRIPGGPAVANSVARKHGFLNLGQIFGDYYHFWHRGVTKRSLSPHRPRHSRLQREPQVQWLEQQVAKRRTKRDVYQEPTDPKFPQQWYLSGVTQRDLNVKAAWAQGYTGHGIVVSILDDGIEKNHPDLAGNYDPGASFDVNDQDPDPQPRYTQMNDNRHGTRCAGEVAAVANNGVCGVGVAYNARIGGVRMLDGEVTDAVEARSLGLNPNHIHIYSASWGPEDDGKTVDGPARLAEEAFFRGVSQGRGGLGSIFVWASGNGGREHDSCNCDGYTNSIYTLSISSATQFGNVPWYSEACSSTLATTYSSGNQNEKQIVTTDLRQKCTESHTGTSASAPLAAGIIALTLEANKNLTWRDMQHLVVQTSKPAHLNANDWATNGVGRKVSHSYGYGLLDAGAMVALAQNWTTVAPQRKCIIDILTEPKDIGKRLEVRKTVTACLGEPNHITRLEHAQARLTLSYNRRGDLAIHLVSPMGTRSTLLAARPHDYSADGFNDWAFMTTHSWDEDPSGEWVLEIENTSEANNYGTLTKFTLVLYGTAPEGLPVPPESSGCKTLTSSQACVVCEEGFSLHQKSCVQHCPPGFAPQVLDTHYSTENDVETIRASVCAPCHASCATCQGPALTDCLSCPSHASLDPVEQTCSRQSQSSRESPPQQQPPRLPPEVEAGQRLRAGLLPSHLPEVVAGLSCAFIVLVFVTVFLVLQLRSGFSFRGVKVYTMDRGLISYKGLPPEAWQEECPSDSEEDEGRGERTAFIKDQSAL

CC1(C)CCC(C)(C)c2cc(C3(c4ccc(C(=O)O)cc4)OCCO3)ccc21
Potency [1]: inactive

CC(C)c1cccc2c(-c3ccccc3)cc(-c3ccc(-c4ccc(C(=O)O)cc4)[nH]3)nc12
Potency [1]: 39.3 µM (active)

CCC(C(=O)O)c1ccc(N2Cc3ccccc3C2=O)cc1 (stereo not drawn)
outcome [2]: inactive | Potency [3]: inactive | outcome [4]: inactive | outcome [5]: inactive | outcome [6]: inactive | outcome [7]: inactive | Potency [8]: inactive | Potency [9]: inactive | Potency [10]: inactive | Potency [11]: inactive | outcome [12]: inactive | outcome [13]: inactive | outcome [14]: inactive | outcome [15]: inactive | outcome [16]: inactive | outcome [17]: inactive | outcome [18]: inactive | outcome [19]: inactive

CCc1c(-c2ccccc2)c(-c2ccccc2)nn1-c1ccccc1-c1cccc(OCC(=O)O)c1
Potency [1]: 30.4 µM (active)

Nc1ccccc1N
outcome [2]: inactive | Potency [3]: 15.4 µM (active) | Potency [8]: 30.6 µM (active) | Potency [10]: 30.6 µM (active) | Potency [11]: 17.2 µM (active) | outcome [16]: inactive | outcome [17]: inactive

Cc1ccc(N)cc1O
outcome [2]: inactive | Potency [3]: 30.6 µM (active) | Potency [9]: 31.4 µM (active) | outcome [16]: inactive | outcome [17]: inactive

O=C(Nc1ccc(S(=O)(=O)Nc2nccs2)cc1)C(c1ccccc1)c1ccccc1
Potency [1]: inactive

O=C(O)Cc1ccc2oc(-c3ccc(NC(=O)/C=C/c4ccc(Br)cc4)c(F)c3)nc2c1
Potency [1]: 55.5 µM (active)

COc1ccc(C(=O)n2c(C)c(Cc3cccc(O[C@@H](C)C(=O)O)c3)c3cc(OC(F)(F)F)ccc32)cc1
Potency [1]: 49.4 µM (active)

CC1=C(C(=O)OCc2ccccc2)C(c2ccc(-c3ccccc3)cc2)NC(=O)N1CCCCCC(=O)O (stereo not drawn)
Potency [1]: 39.3 µM (active)

O=C(O)c1c(O)c(-c2ccccc2)nc2ccccc12
outcome [2]: inactive | Potency [3]: inactive | outcome [5]: inactive | outcome [7]: inactive | Potency [8]: inactive | Potency [9]: inactive | Potency [10]: inactive | Potency [11]: inactive | outcome [12]: inactive | outcome [13]: inactive | outcome [14]: inactive | outcome [15]: inactive | outcome [16]: inactive | outcome [17]: inactive | outcome [18]: inactive | outcome [19]: inactive

O=C(O)/C=C/c1ccc(-c2ccc(O)c(C34CC5CC(CC(C5)C3)C4)c2)cc1
Potency [1]: 44.1 µM (active)

Nc1ncnc2c([C@@H]3N[C@H](CO)[C@@H](O)[C@H]3O)c[nH]c12
Potency [1]: inactive

O=C(N/N=C/c1ccc(O)c(O)c1)c1cc2ccccc2cc1O
Potency [1]: inactive

CC[C@]1(O)CC2CN(CCc3c([nH]c4ccccc34)[C@@](C(=O)OC)(c3cc4c(cc3OC)N(C)[C@H]3[C@@](O)(C(=O)OC)[C@H](OC(C)=O)[C@]5(CC)C=CCN6CC[C@]43[C@@H]65)C2)C1 (stereo partly drawn)
outcome [20]: inactive

CCOCCOC(=O)/C=C/c1ccc(OC)cc1
outcome [2]: inactive | Potency [3]: inactive | outcome [4]: inactive | outcome [5]: inactive | outcome [6]: inactive | outcome [7]: inactive | Potency [8]: inactive | Potency [9]: inactive | Potency [10]: inactive | Potency [11]: inactive | outcome [12]: inactive | outcome [13]: inactive | outcome [14]: inactive | outcome [15]: inactive | outcome [16]: inactive | outcome [17]: inactive | outcome [18]: inactive | outcome [19]: inactive

N#CC(c1ccnc(OCc2ccc(CN3CCOCC3)cc2)n1)c1nc2ccccc2s1 (stereo not drawn)
Potency [1]: inactive

O=C(O)c1ccccc1NCCc1ccccc1
outcome [2]: inactive | Potency [3]: inactive | outcome [5]: inactive | outcome [6]: inactive | outcome [7]: inactive | Potency [8]: inactive | Potency [9]: inactive | Potency [10]: inactive | Potency [11]: inactive | outcome [12]: inactive | outcome [13]: inactive | outcome [14]: inactive | outcome [15]: inactive | outcome [16]: inactive | outcome [17]: inactive | outcome [18]: inactive | outcome [19]: inactive
